AmpC inh no detg = blocks E. coli AmpC beta-lactamase in detergent-free assay; P00811; AmpC nitrocefin hydrolysis, absorbance 480 nm, 0.0001% Triton; Potency, µM (highest dose often 57.1 µM), for the others: top-dose activity change, negative = inhibition, actives largely listed as inhibitors; 330,000 compounds, 0.52% hits; AID 485341;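 further: plate controls were no compound for no effect and no enzyme for full effect; nearly all actives have a fitted effect of over 20% in size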
Target sequence (P00811 whole entry, looked up): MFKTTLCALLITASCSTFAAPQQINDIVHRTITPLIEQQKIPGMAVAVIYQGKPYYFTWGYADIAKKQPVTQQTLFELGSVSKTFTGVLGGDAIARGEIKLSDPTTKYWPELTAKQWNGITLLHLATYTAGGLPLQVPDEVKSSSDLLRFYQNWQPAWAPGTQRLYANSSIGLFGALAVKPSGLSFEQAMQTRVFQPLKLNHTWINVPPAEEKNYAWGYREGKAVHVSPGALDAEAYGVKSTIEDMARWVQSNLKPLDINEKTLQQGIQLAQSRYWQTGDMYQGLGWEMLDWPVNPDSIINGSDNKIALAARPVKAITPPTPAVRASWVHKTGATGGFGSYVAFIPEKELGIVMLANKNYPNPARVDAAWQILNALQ
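AmpC (5.3 nM in the dispensed reagent) in 20 mM phosphate pH 7.0 with 0.01% (detergent screen) or 0.0001% Triton X-100 was preincubated with compounds for 15 min at room temperature. Nitrocefin was then added from an 800 uM solution, and hydrolysis was followed at 480 nm.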
TbPYK inhibitor = inhibitors of Trypanosoma brucei pyruvate kinase. Q57TT1. TbPYK enzyme, Kinase-Glo Plus ATP luminescence, 45 min. Potency, µM (titrated, usually from 76.8 µM), without a hit: top-dose activity, negative = inhibition, hits mostly inhibitors. 410,000 compounds, 0.12% hits. AID 624173; further: on the % scale 0 is the no-effect control and ±100 the full control effect; nearly all actives have a fitted effect of over 50% in size
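Screened from lowest to highest concentration, compounds were pinned into TbPYK/substrate mixtures, and ADP (130 uM final) was added. Plates sat at room temperature for 45 min prior to Kinase-Glo Plus detection by luminescence.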
AmpC inh detg = inhibitors of E. coli AmpC beta-lactamase with detergent; AID 485294; P00811; Potency, µM (series often up to 114 µM), without a hit: at the top dose activity change, negative = inhibition, hits mostly inhibitors; 370,000 compounds, 0.041% hits; AmpC hydrolysis of nitrocefin, absorbance 480 nm, 0.01% Triton;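 further: 0% = no-compound wells and -100% = no-enzyme wells; nearly all actives have a fitted effect of over 25% in size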
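AmpC (5.3 nM in the dispensed reagent) in 20 mM phosphate pH 7.0 with 0.01% (detergent screen) or 0.0001% Triton X-100 was preincubated with compounds for 15 min at room temperature. Nitrocefin was then added from an 800 uM solution, and hydrolysis was followed at 480 nm.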
Sm TGR inh = inhibitors of Schistosoma mansoni thioredoxin glutathione reductase; 360,000 compounds, 3% hits; purified TGR, DTNB reduction, TNB absorbance 405 nm; Potency, µM (series often up to 114 µM), without a hit: top-dose activity change, negative = inhibition, most hits filed as inhibitors; Q962Y6; further: on the % scale 0 is the no-effect control and ±100 the full control effect; nearly all actives have a fitted effect of over 60% in size
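First, TGR (20 nM dispensed) and NADPH were mixed with compound. Second, a 15 min room-temperature incubation followed. Third, further NADPH and then DTNB were added to start the reaction. Finally, TNB absorbance was monitored kinetically.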
RE007 growth inh = less growth of the S. pombe RE007 Vpr strain. Potency, µM (doses to about 92.2 µM), for inactives: at the top dose activity change, negative = less growth, usual class: inhibitors. AID 651644. S. pombe RE007 Vpr strain, BacTiter-Glo ATP luminescence, 24 h. 360,000 compounds, 0.21% hits; active means well fitted falling curve with a large enough effect; inconclusive means small, poorly fitted or top-dose-only effect; inactive means no such curve, though single readings can be large or run the other way; further: on the % scale 0 is the no-effect control and ±100 the full control effect; nearly all actives have a fitted effect of over 50% in size
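Fission yeast strain RE007, carrying one chromosomally integrated HIV-1 vpr copy, was seeded at OD 0.01 in PMG+AL medium with 23 nL pinned compound. After 24 h at 30 °C and 99% humidity, viability was read by BacTiter-Glo luminescence.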
SARS PLP yeast = inhibitors of SARS-CoV papain-like protease in yeast. 330,000 compounds, 0.19% hits. Potency, µM (doses to about 32.9 µM), without a hit: at the top dose activity, positive = growth rescue, usual class: activators. S. cerevisiae expressing SARS-CoV PLpro, growth rescue. AID 485353; calls by dose curve; further: 0% is about no effect; nearly all actives have a fitted effect of over 55% in size
Numbers without * were called inactive; ? = inconclusive; nt = no result given. An excerpt weighted towards active compounds, which were near 3.3% of everything screened. Unless noted, the call rests on the fitted dose curve; in most records, active means well fitted curve in the direction sought with a large enough effect; inconclusive means small, poorly fitted or top-dose-only effect, or another doubt; inactive means no such curve, though single readings can be large; an effect the other way counts as inactive or inconclusive. Potency means the concentration at half of the fitted maximal effect.

SMILES	AmpC inh no detg	TbPYK inhibitor	AmpC inh detg	Sm TGR inh	RE007 growth inh	SARS PLP yeast
N#Cc1c(SCC(=O)Nc2nccs2)sc2c(O)cc(=O)[nH]c12	-38%	-8%	?	50µM*	10%	-2%
CC(C)C(C)NC(=O)CSc1nc2scc(-c3ccco3)c2c(=O)n1-c1ccccc1 (stereo not drawn)	20%	-9%	-6%	25µM*	-5%	3%
COC(=O)c1ccc(Oc2c(C)oc3cc(OCc4cnn(-c5ccccc5)c4)ccc3c2=O)cc1	-7%	0%	2%	8%	10%	16%
CC(=O)c1cccc(N(CC(=O)N2CCCCC2)S(C)(=O)=O)c1	-2%	0%	-10%	1%	-12%	1%
O=C1CN(C(=O)COc2ccc(Cl)c(Cl)c2)c2ccccc2N1	-13%	-14%	-12%	0%	-7%	-4%
C[C@H]1[C@@H](OC(=O)CCC(=O)O)OC2OC3(C)CC[C@H]4[C@H](C)CC[C@@H]1[C@@]24OO3 (stereo partly drawn)	nt	3%	nt	nt	nt	nt
COC(=O)CC1Oc2ccc(C)cc2-n2cc(-c3ccc(C)cc3)nc21 (stereo not drawn)	nt	3%	0%	9%	nt	nt
COc1ccc(OC)c(/C=N/n2c(-c3n[nH]c4c3CCC4)n[nH]c2=S)c1	-33%	3.5µM*	-5%	2%	3%	0%
Cc1cc(C)cc(NC(=O)c2cc3c(=O)n(Cc4ccco4)ccc3nc2C)c1	nt	-6%	0%	-23%	nt	nt
CCCOc1ccc(C(=O)Nc2nonc2-c2ccc(OCC)cc2)cc1	nt	1%	4%	-4%	nt	nt
CS(=O)(=O)Oc1ccc(Br)c2cccnc12	4%	-2%	3%	-20%	-4%	2%
CCCCN1CNC(=S)N(CCc2ccccc2)C1	-6%	-7%	?	-4%	10%	28%
C[C@@H](NC(=O)c1coc(=O)c(Br)c1)c1ccccc1	-17%	2%	-2%	1%	-24%	8%
CCN(CC(=O)NCc1ccc(F)cc1)C(=O)/C=C/c1ccco1	-14%	-8%	5%	20µM*	13%	4%
Cc1[nH]c2ccccc2c1C(=O)CSc1ccccc1	-16%	-10%	?	-16%	-16%	-21%
CCN(CC)c1ccc(NC(=S)NC(=O)c2cccs2)cc1	-57%	0%	3%	8.9µM*	?	1%
CN(C(=O)NCc1noc2ccccc12)c1cccc(Cl)c1	nt	-6%	-3%	-7%	nt	nt
CCOC(=O)[C@H](CCc1ccccc1)N[C@H]1CCCN2CCC[C@@H](C(=O)O)N2C1=O	nt	4%	nt	nt	nt	nt
CCN(c1ccccc1)S(=O)(=O)c1ccc(NC(=S)NC(=O)c2cccs2)cc1	14µM*	-8%	1%	?	-7%	4%
O=C(Nc1ccc(N2CCOCC2)cc1)Nc1ccc2nc(-c3ccco3)c(-c3ccco3)nc2c1	121%	-20%	-9%	4.5µM*	-8%	2%
Cc1ccc(OCCNC(=O)CCNS(=O)(=O)c2ccc(C)cc2)cc1	14%	1%	?	-2%	7%	-3%
CCc1nc2nc(C)cc(Nc3cc(C)ccc3C)n2n1	nt	0%	15%	?	nt	nt
CC(NC(=O)/C=C/c1ccco1)c1nc2ccccc2n1Cc1ccccc1F (stereo not drawn)	-26%	10%	-7%	35µM*	-2%	1%
CN(C)C(=O)NC(Nc1cccc([N+](=O)[O-])c1)C(Cl)(Cl)Cl (stereo not drawn)	-30%	-10%	6%	20µM*	1%	1%
COc1ccccc1NC(=O)c1nc(S(=O)(=O)Cc2ccccc2)ncc1Cl	-29%	-4%	-9%	10µM*	10%	-3%
